DT40 TDP1 no CPT: qHTS for Inhibitors of human tyrosyl-DNA phosphodiesterase 1 (TDP1): qHTS in cells in absence of CPT; DT40 Tdp1-/- hTDP1 cells, no CPT, ATP luminescence, 48 h; Potency, µM (series often up to 46.2 µM), most hits filed as inhibitors; 15% of 420,000 active; note: nearly all actives have a fitted effect of over 55% in size
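A cellular qHTS used chicken DT40 cells lacking endogenous Tdp1 but carrying stably transfected human TDP1. Compounds were applied without camptothecin, and cell growth kinetics were judged by ATP-dependent luminescence after ≥48 hr.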
TDP1 block: blocks human tyrosyl-DNA phosphodiesterase 1; AID 485290; Potency, µM (highest dose often 130 µM), actives largely listed as inhibitors; 0.28% of 350,000 active; recombinant TDP1, AlphaScreen DNA substrate cleavage; note: nearly all actives have a fitted effect of over 40% in size
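Recombinant human Tdp1 (E. coli-expressed, 1 nM final) preincubated with compounds 15 min at room temperature, then 5'-biotin/3'-phosphotyrosine-FITC DNA substrate (15 nM final) added for 5 min. AlphaScreen beads (10 ug/ml final) added 10 min; cleavage lowers signal.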
TDP1 cell CPT: DT40-hTDP1 cell growth loss with CPT; chicken DT40 Tdp1-/-;hTDP1 cells + 20 nM CPT, ATP luminescence, 48 h; Potency, µM (top dose mostly 46.2 µM), actives largely listed as inhibitors; 12% of 420,000 active; note: nearly all actives have a fitted effect of over 55% in size
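Cell growth measured by CellTiter-Glo luminescence after a minimum 48 h, 37 C compound exposure with 20 nM CPT in Tdp1-knockout DT40 cells stably expressing hTDP1, seeded 400/well; qHTS titration format.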
VDR inhibitor: blocks the human vitamin D receptor | 0.93% of 400,000 active | VDR-SRC2-3 peptide fluorescence polarization, 2 h | Potency, µM, most hits filed as inhibitors | P11473
Target sequence (P11473 whole entry, looked up): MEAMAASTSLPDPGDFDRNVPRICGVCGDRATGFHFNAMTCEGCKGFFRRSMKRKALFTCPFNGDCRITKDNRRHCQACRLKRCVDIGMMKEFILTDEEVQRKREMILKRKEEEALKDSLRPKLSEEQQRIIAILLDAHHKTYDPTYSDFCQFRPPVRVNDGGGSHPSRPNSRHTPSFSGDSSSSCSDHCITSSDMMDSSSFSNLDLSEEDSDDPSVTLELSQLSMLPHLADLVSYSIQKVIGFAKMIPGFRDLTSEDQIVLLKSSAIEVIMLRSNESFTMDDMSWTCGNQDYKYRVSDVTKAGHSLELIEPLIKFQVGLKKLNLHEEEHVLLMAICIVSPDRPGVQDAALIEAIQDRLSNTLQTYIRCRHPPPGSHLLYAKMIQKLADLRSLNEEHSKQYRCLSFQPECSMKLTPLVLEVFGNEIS
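After 23 nl compound addition and a short centrifugation, plates sat for 2 hours at ambient temperature; polarization of fluorescence then indicated loss of VDR binding to peptide SRC2-3.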
KAT2A inh: inhibitors of human GCN5L2 histone acetyltransferase; 0.21% of 390,000 active; GCN5L2 HAT assay, ThioGlo1 CoA-SH fluorescence; Potency, µM (highest dose often 58.9 µM), actives largely listed as inhibitors; AID 504327; Q92830
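Compounds, pin-transferred from DMSO stocks, meet 20nM GCN5L2 for 15 min before the reaction begins with H3(1-25) peptide (75uM) and acetyl-CoA (70uM). Thiol-reactive ThioGlo1 reports CoA release over 20 min at room temperature.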
PLK1 PBD block: PLK1 (human) polo-box domain binding inhibition; P53350; Plk1 PBD binding of FITC phosphopeptide, fluorescence polarization; Potency, µM, most hits filed as inhibitors; 2.8% of 360,000 active; note: series mostly up to about 57 µM; nearly all actives have a fitted effect of over 65% in size
Large screens that a line does not name were inactive. Rows were chosen to be rich in hits. Some 18% of all compounds tested hit in one or more screens of this group. Calls come from the whole dose curve; as a rule, active = well fitted curve in the direction sought with a large enough effect; inconclusive = small, poorly fitted or top-dose-only effect, or another doubt; inactive = no such curve, though single readings can be large; an effect the other way counts as inactive or inconclusive.

O=c1oc2ccccc2c(N2CCC(c3ccccc3)CC2)c1[N+](=O)[O-]	DT40 TDP1 no CPT inconclusive
COc1ccc(CCNC(=O)CSc2cn(CCNC(=O)c3c(F)cccc3F)c3ccccc23)cc1OC	DT40 TDP1 no CPT inconclusive, TDP1 cell CPT inconclusive (no result: PLK1 PBD block)
CCc1nnc(NC(=O)c2nc(SCc3ccc(F)cc3)ncc2Cl)s1	none (no result: PLK1 PBD block)
Cc1cccc2cc(/C=C3\N=C(c4ccccc4)OC3=O)c(N3CCOCC3)nc12	DT40 TDP1 no CPT 23.1µM, TDP1 cell CPT inconclusive, PLK1 PBD block inconclusive
CCOC(=O)C1(CC)Oc2ccccc2C(c2ccc(OC)cc2)=C1C(=O)OC (stereo not given)	DT40 TDP1 no CPT 18µM, TDP1 cell CPT inconclusive
C/C(=N\Nc1ccc(Cl)c(C(=O)O)c1)c1ccc(Br)s1	PLK1 PBD block 24µM (no result: TDP1 block)
COc1cccc(CNC(=O)CCn2nc(C)c3c(C)n(-c4ccccc4)nc3c2=O)c1	DT40 TDP1 no CPT inconclusive, TDP1 cell CPT inconclusive (no result: PLK1 PBD block)
COCCc1nn2c(=O)cc(COC(=O)C(c3ccccc3)c3ccccc3)nc2s1	DT40 TDP1 no CPT inconclusive, TDP1 cell CPT inconclusive (no result: PLK1 PBD block)
Cc1ccc(C)c(S(=O)(=O)N2CCN(Cc3ccc(O)c4ncccc34)CC2)c1	DT40 TDP1 no CPT 5.8µM, TDP1 cell CPT 5.8µM
O=C(Nc1ccccc1SC(=O)c1ccccc1)c1ccccc1	DT40 TDP1 no CPT 4.61µM, TDP1 cell CPT 3.26µM, PLK1 PBD block 4.23µM (no result: TDP1 block, VDR inhibitor, KAT2A inh)
Cc1nc2ccccc2c(=O)n1-c1ccc(NC(=O)c2ccccc2[N+](=O)[O-])cc1	DT40 TDP1 no CPT 23µM, TDP1 cell CPT inconclusive (no result: PLK1 PBD block)
CCCCCC(=O)N1C[C@H](O)[C@@H](n2cc(COC(=O)c3ccccc3)nn2)C[C@@H]1c1ccc(Cl)cc1	DT40 TDP1 no CPT 26µM, TDP1 cell CPT inconclusive (no result: TDP1 block, VDR inhibitor, KAT2A inh)
O=S(=O)(c1ccc(Oc2ccc3c(c2)OCO3)c(S(=O)(=O)N2CCOCC2)c1)N1CCOCC1	DT40 TDP1 no CPT 11µM, TDP1 cell CPT 0.89µM (no result: KAT2A inh, PLK1 PBD block)
CCOC(=O)c1ccc(NC(=O)C(C)Sc2nc(=O)cc(N)n2CCc2ccccc2)cc1 (stereo not given)	none (no result: DT40 TDP1 no CPT, TDP1 cell CPT, PLK1 PBD block)
COc1ccc(-n2nnnc2C(c2ccccc2)N2CCN(C/C=C/c3ccccc3)CC2)cc1 (stereo not given)	DT40 TDP1 no CPT inconclusive, TDP1 cell CPT 20.6µM (no result: TDP1 block, VDR inhibitor, KAT2A inh)
Clc1ccc(-n2c(SC/C=C/c3ccccc3)nnc2-c2cccnc2)cc1	DT40 TDP1 no CPT inconclusive, TDP1 cell CPT 23µM
S=C1SC2(CCCCCC2)NC2=C1CCCCC2	DT40 TDP1 no CPT 13µM, TDP1 cell CPT inconclusive (no result: TDP1 block, VDR inhibitor, KAT2A inh)
COc1cc(OC)c(NC(=O)C2CCN(S(=O)(=O)c3ccc4c(c3)CC(C)N4C(C)=O)CC2)cc1Cl (stereo not given)	DT40 TDP1 no CPT inconclusive, TDP1 cell CPT 21µM
O=C1CN(C(=O)c2cc3ccccc3oc2=O)C(c2ccc(F)cc2)c2cc(F)ccc2N1 (stereo not given)	TDP1 cell CPT inconclusive
COc1ccc(C2CC(O)(c3ccccc3)Oc3cc(OC)ccc32)cc1 (stereo not given)	DT40 TDP1 no CPT inconclusive, TDP1 cell CPT inconclusive
O=C(NC1CCCCC1)c1ccc(Cn2c(SCc3ccccc3F)nc3cccnc32)cc1	DT40 TDP1 no CPT 16µM, TDP1 cell CPT inconclusive (no result: PLK1 PBD block)
CN(C)c1cc[n+](CC(=O)c2ccc(OC(F)F)cc2)cc1	DT40 TDP1 no CPT 8.2µM, TDP1 cell CPT 18µM
CCOc1ccc(C(=O)c2cn(CC(=O)Nc3ccc(Cl)cc3)c3cc4c(cc3c2=O)OCCO4)cc1	DT40 TDP1 no CPT 6.5µM, TDP1 cell CPT inconclusive (no result: PLK1 PBD block)
CC1(c2ccccc2)CC(C)(C)N(C(=O)c2cccc(Cl)c2)c2ccccc21 (stereo not given)	DT40 TDP1 no CPT inconclusive, TDP1 cell CPT inconclusive (no result: PLK1 PBD block)
O=C(NCc1ccccc1CN1CCCC1)c1cccc(S(=O)(=O)N2CCCC2)c1	none
CN1CCN(c2ncnc3c2ncn3[C@H]2CN(Cc3ccco3)C[C@@H](CO)O2)CC1	none (no result: TDP1 block, VDR inhibitor, KAT2A inh)
CC(=O)N1CCN(CC(=O)Nc2ccccc2Sc2ccccc2)CC1	DT40 TDP1 no CPT 23µM, TDP1 cell CPT inconclusive
CC1CC1C(=O)OCC(=O)Nc1cccc(S(=O)(=O)NC2=NCCCCC2)c1 (stereo not given)	none (no result: TDP1 block)
CN(C)CCN(C(=O)/C=C/c1cccs1)c1nc2ccc(F)cc2s1	DT40 TDP1 no CPT 18µM, TDP1 cell CPT 21µM
O=C1CN(C(=O)c2ccc(S(=O)(=O)N3CCCCC3)cc2)C(c2ccc(F)cc2)c2cc(Br)ccc2N1 (stereo not given)	DT40 TDP1 no CPT 20.6µM, TDP1 cell CPT 25.9µM (no result: PLK1 PBD block)
Cc1nn(-c2ccccc2)c(C)c1N	none
Cc1[nH]nc(-c2cccnc2)c1N=NN(C)C	DT40 TDP1 no CPT 1.46µM, TDP1 cell CPT 0.82µM, VDR inhibitor inconclusive (no result: TDP1 block, KAT2A inh)
Cc1ccccc1Cn1c(SCc2ccc(C(=O)NC3CCCC3)cc2)nc2ccncc21	DT40 TDP1 no CPT inconclusive, TDP1 cell CPT inconclusive (no result: PLK1 PBD block)
COc1ccc(CNC(=O)c2cnc3sc(N4CCCC4)nn3c2=O)cc1OC	DT40 TDP1 no CPT inconclusive, TDP1 cell CPT 9.2µM (no result: PLK1 PBD block)
CCNC(=S)N/N=C/c1cccc(OCc2c(F)cccc2Cl)c1	DT40 TDP1 no CPT 16µM, TDP1 cell CPT inconclusive
CCNC(=S)N/N=C/c1cccc(/C=N/NC(=S)NCC)c1	none
CC(C)S	none (no result: DT40 TDP1 no CPT, TDP1 cell CPT, VDR inhibitor, KAT2A inh, PLK1 PBD block)
Cc1ccc(N2CC(C)Cn3c2nc2c3c(=O)n(Cc3cccc(Cl)c3)c(=O)n2C)cc1 (stereo not given)	none (no result: PLK1 PBD block)
C/C(=N\Nc1ccc(C(=O)O)cc1)c1ccc(Cl)s1	none (no result: TDP1 block)
COC(=O)[C@@]12C[C@@H](CC(=O)NCc3ccccc3)C(=O)N(Cc3ccccc3)C1=CCC(C)(C)C2	DT40 TDP1 no CPT inconclusive, TDP1 cell CPT 21µM (no result: TDP1 block, VDR inhibitor, KAT2A inh)
CCOC(=O)c1c(C)oc2ncnc(N3CCN(c4ccccc4OC)CC3)c12	DT40 TDP1 no CPT 16.4µM, TDP1 cell CPT inconclusive (no result: PLK1 PBD block)
Cc1ccc(Nc2cc(C(=O)NC3CCCC3)c3ccccc3n2)cc1C	DT40 TDP1 no CPT 14.6µM, TDP1 cell CPT 13µM (no result: PLK1 PBD block)
Cc1cnc(SCCN2CCOCC2)nc1C1CCCN(C(=O)c2cccc3c(C)c(C)[nH]c23)C1 (stereo not given)	DT40 TDP1 no CPT 16.4µM (no result: TDP1 block, VDR inhibitor, KAT2A inh, PLK1 PBD block)
COc1cc(C(=O)N2CCCCC2c2cc(C(=O)Nc3ccccc3Cl)no2)cc(OC)c1C (stereo not given)	DT40 TDP1 no CPT 18µM, TDP1 cell CPT inconclusive (no result: TDP1 block, VDR inhibitor, KAT2A inh)
CCCc1cc2c(n1Cc1ccc(OC)cc1)C(C)C1CN(C(=O)c3ccccc3)C(C)(C(=O)OC)C21 (stereo not given)	none (no result: DT40 TDP1 no CPT, TDP1 cell CPT, VDR inhibitor, KAT2A inh, PLK1 PBD block)
CCOC(=O)CSc1ccc2nnc(CCNS(=O)(=O)c3ccccc3)n2n1	none
Cc1ccccc1-c1cncnc1NCCN1CCOCC1	DT40 TDP1 no CPT 3.26µM, TDP1 block 35.5µM, TDP1 cell CPT 2.91µM, VDR inhibitor inconclusive (no result: PLK1 PBD block)

Source: PubChem (National Center for Advancing Translational Sciences (NCATS))
